Measured potencies and affinities stand elsewhere.
System: Klebsiella pneumoniae
Conditions: Concentration 20 uM; ASSAY_TEST Inhibition of Bacterial Growth; detection method Absorption (OD600); MEDIA CAMHB; plate type 384well; NBS; CORNING #3640; time 18 hr

Structure (SMILES)	Inhibition [%]
CCc1nn(CCCN2CCN(c3cccc(Cl)c3)CC2)c(=O)n1CCOc1ccccc1.Cl [NEFAZODONE HYDROCHLORIDE]	1.06
O=C1C(CC[S+]([O-])c2ccccc2)C(=O)N(c2ccccc2)N1c1ccccc1 (configuration not stated) [SULFINPYRAZONE]	13.98
CC(C)(C)NC[C@H](O)COc1nsnc1N1CCOCC1.O=C(O)/C=C\C(=O)O [TIMOLOL MALEATE]	6.73
CC(C)NCC(O)c1ccc(NS(C)(=O)=O)cc1.Cl (configuration not stated) [SOTALOL HYDROCHLORIDE]	-0.96
CCOC(=O)C1=C(C)NC(C)=C(C(=O)OC)C1c1cccc(Cl)c1Cl (configuration not stated) [FELODIPINE]	7.48
CC(C)c1ccc2c(c1)c(SC(C)(C)C)c(CC(C)(C)C(=O)O)n2Cc1ccc(Cl)cc1	11.6
COc1ccc(C(=O)NCc2ccc(OCCN(C)C)cc2)cc1OC.Cl	9.02
CC(=O)/N=c1/sc(S(N)(=O)=O)nn1C [METHAZOLAMIDE]	3.3
N[C@@H](Cc1cc(I)c(Oc2cc(I)c(O)c(I)c2)c(I)c1)C(=O)O [LEVOTHYROXINE]	0.79
CCN1CCC[C@H]1CNC(=O)c1c(O)c(Cl)cc(Cl)c1OC [RACLOPRIDE]	6.89
Cc1cccc(CN2CCN(C(c3ccccc3)c3ccc(Cl)cc3)CC2)c1.Cl.Cl (configuration not stated)	10.89
Nc1nnc(-c2cccc(Cl)c2Cl)c(N)n1 [LAMOTRIGINE]	6.26
Clc1ccc2c(c1)C(N1CCNCC1)=Nc1ccccc1O2 [AMOXAPINE]	12.52
CC(C)[C@H](N)C(=O)OCCOCn1cnc2c(=O)nc(N)[nH]c21.Cl [VALACYCLOVIR HYDROCHLORIDE]	6.23
COc1ccc([C@@H]2Sc3ccccc3N(CCN(C)C)C(=O)[C@@H]2OC(C)=O)cc1.Cl [DILTIAZEM HYDROCHLORIDE]	11.57
Cl.c1ccc(CC2=NCCN2)cc1 [TOLAZOLINE HYDROCHLORIDE]	3.87
Cc1cnc(NC(=O)C2=C(O)c3ccccc3S(=O)(=O)N2C)s1 [MELOXICAM]	2.2
CN1CCN(CCCN2c3ccccc3Sc3ccc(C(F)(F)F)cc32)CC1.Cl.Cl [TRIFLUOPERAZINE HYDROCHLORIDE]	10.06
CC(C)[N+]1(C)C2CCC1CC(OC(=O)C(CO)c1ccccc1)C2.[Br-] (configuration not stated)	-0.09

Structure (SMILES)	Inhibition [%]
CCC[C@@H]1C[C@@H](C(=O)N[C@@H]([C@H]2O[C@H](SC)[C@H](O)[C@@H](O)[C@H]2O)[C@@H](C)O)N(C)C1.Cl.O [LINCOMYCIN HYDROCHLORIDE]	17.37
CC(C)c1ccc2oc3nc(N)c(C(=O)O)cc3c(=O)c2c1 [AMLEXANOX]	7.43
COc1cc(C(=O)NS(=O)(=O)c2ccccc2C)ccc1Cc1cn(C)c2ccc(NC(=O)OC3CCCC3)cc12 [ZAFIRLUKAST]	3.3
CCN(CC)C(=O)[C@]1(c2ccccc2)C[C@@H]1CN.Cl [1R,2S-MILNACIPRAN HYDROCHLORIDE]	12.52
CCN(CC)CC1CCCCN1CC(=O)N1c2ccccc2C(=O)Nc2cccnc21 (configuration not stated) [OTENZEPAD]	12.92
CNCC(O)c1ccc(O)c(O)c1 (configuration not stated) [RACEPINEPHRINE]	12.35
Cl.NC1CCN(c2cccc(Cl)n2)CC1	7.75
CCOC(=O)OC(C)OC1=C(C(=O)Nc2ccccn2)N(C)S(=O)(=O)c2ccccc21 (configuration not stated) [AMPIROXICAM]	12.2
C#C[C@]1(O)CC[C@H]2[C@@H]3CCC4=CC(=O)CC[C@@H]4[C@H]3CC[C@@]21CC [LEVONORGESTREL]	13.61
C/C=C1/[C@H]2C=C(C)C[C@]1(N)c1ccc(O)nc1C2	13.99
C#C[C@]1(O)CC[C@H]2[C@@H]3CCC4=Cc5oncc5C[C@]4(C)[C@H]3CC[C@@]21C [DANAZOL]	2.6
C=C1/C(=C\C=C2/CCC[C@]3(C)[C@@H]([C@H](C)/C=C/[C@@H](O)C4CC4)CC[C@@H]23)C[C@@H](O)C[C@@H]1O [CALCIPOTRIENE]	16.21
CCC(=C(c1ccccc1)c1ccc(OCCN(C)C)cc1)c1ccccc1	0.16
O=c1cnn([C@@H]2O[C@H](CO)[C@@H](O)[C@H]2O)c(=O)[nH]1 [6-AZAURIDINE]	4.69
NC(N)=Nc1nc(CSCC/C(N)=N/S(N)(=O)=O)cs1 [FAMOTIDINE]	2.4
CN(C)CCCN1c2ccccc2CCc2ccc(Cl)cc21.Cl [CLOMIPRAMINE HYDROCHLORIDE]	18.4
CC(N)C12CC3CC(CC(C3)C1)C2.Cl (configuration not stated) [RIMANTADINE HYDROCHLORIDE]	8.19
CN(C)C(=O)Oc1ccc[n+](C)c1.[Br-] [PYRIDOSTIGMINE BROMIDE]	3.02
